# In the library only some 3.9% were active in any assay of this set; here they are far more common.
# HIF-2a inh – HIF-2a reporter inhibitors, primary screen, luminescence, 786-0 RCC cells; AID 624352, 2012; 786-0 RCC cells HIF-2a reporter, luciferase luminescence, overnight; 0.72% of 360,000 active; inhibition, % at 18.8 µM;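 active = inhibition of the luminescence signal of 40% or more relative to plate controls, in a single-dose primary screen at 18.75 µM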
# KKLEB tox – cytotoxicity in KKLEB CF airway cells, primary screen, cytotoxicity control for CF NF-kB inhibitor project, cell-based, uHTS, fluorescence assay plates; 0.36% of 360,000 active; activity change (cytotoxicity), % at 5 µM; KKLEB CF airway cells viability, ATPlite luminescence, overnight; stronger effect = lower value; cells stimulated with P. aeruginosa culture filtrate;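 active = corrected activity change at or below -50% at 5 µM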
# Peg3 prom inh – Peg3 promoter-driven luciferase inhibitors, primary screen, cell-based, HeLa, luciferase luminescence; HeLa PEG-Prom luciferase reporter, overnight; inhibition, % at 20 µM; 1.7% of 360,000 active;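 active = inhibition of at least 50% at 20 µM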
# TROY signal inh – inhibitors of TROY-driven NF-kB signaling, primary screen, Q293 LMP1-TROYcd cells, NF-kB luciferase, uHTS; Q293 LMP1-TROYcd NF-kB luciferase reporter, 4 h; inhibition, % at 10 µM; 0.98% of 360,000 active; AID 1347056, 2019;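 active = compounds whose plate-normalised and pattern-corrected inhibition of the luciferase reporter signal at the single screening dose is 50% or more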
# TWEAK-Fn14 inh – inhibitors of TWEAK-Fn14 signaling, primary screen, luciferase reporter cells, uHTS; inhibition, % at 10 µM; AID 1159606, 2016; 2% of 360,000 active; TWEAK-stimulated Fn14 reporter cells, luciferase luminescence, 8 h; in the data active = inhibition above about 50%
# CF NFkB inh – inhibitors of PAF-induced NF-kB signaling, primary screen, cell-based, GFP fluorescence, uHTS; 0.86% of 360,000 active; KKLEB NF-kB-GFP reporter, GFP fluorescence overnight; inhibition, % at 5 µM;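 active = at least 50% inhibition at 5 µM, scaled per plate between neutral and stimulator controls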;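 note: PAF is a Pseudomonas aeruginosa culture filtrate used as stimulus; plate controls were PAF-stimulated DMSO wells for no effect and unstimulated DMSO wells for full effect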
# CF NFkB inh conf – inhibitors of PAF-induced NF-kB signaling, retest, confirmation, cell-based, GFP fluorescence, single concentration | AID 602472, 2012 | inhibition, % at 5 µM | shares compounds with CF NFkB inh | 64% of 1,300 active | KKLEB CF airway cells, overnight; in the data active = inhibition above about 40%;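 note: stimulus PAF is a Pseudomonas aeruginosa filtrate and not platelet activating factor; plate controls were DMSO wells with stimulus for no effect and unstimulated DMSO wells for full effect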
# HIF-2a inh conf – HIF-2a reporter inhibitor retest, confirmation, luminescence, 786-0 RCC cells; 56% of 1,800 active; shares compounds with HIF-2a inh; AID 651580, 2012; inhibition, % at 18.8 µM; HIF-2a luciferase reporter luminescence, overnight;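 active = mean inhibition across four replicates of at least 40 percent at the single tested concentration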
# HIF-1a counter – HIF-1a luciferase reporter signal reduction – MiaPaCa-2 cells, single concentration, counter-screen for HIF-2a inhibitor project, confirmation; inhibition, % at 18.8 µM; shares compounds with HIF-2a inh; MiaPaCa-2 HIF-1a luciferase reporter, desferoxamine, overnight; 72% of 1,800 active;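 active = mean inhibition of the reporter signal across four replicates at the single tested dose of 50% or more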
# * marks the source's active call; other numbers are inactive results; nt = not tested or not shown.
SMILES,HIF-2a inh,KKLEB tox,Peg3 prom inh,TROY signal inh,TWEAK-Fn14 inh,CF NFkB inh,CF NFkB inh conf,others
Cc1c(C(=O)c2cccc3ccccc23)c2cccc3c2n1[C@H](CN1CCOCC1)CO3,70*,-7,79*,-45,-4,55*,64*,HIF-2a inh conf=46*;HIF-1a counter=79*
CCN(CC)N=O,6,14,-2,-9,-52,-28,nt,
O=C1C(=O)c2cccc3cccc1c23,25,-7,28,22,8,12,nt,
COc1cc2c(c(OC)c1O)-c1ccc(OC)c(=O)cc1C(NC(=O)C(F)(F)F)CC2 (stereo not drawn),18,-23,-19,20,-17,51*,87*,
COc1ccc2nc(-c3ccc(CN4CCC(n5c(=O)[nH]c6ccccc65)CC4)cc3)c(-c3ccccc3)nc2c1,-66,nt,nt,29,29,nt,nt,
C=C1C(C)C2C(Cc3ccccc3)NC(=O)C23OC(=O)/C=C/C(O)CCCC(C)C/C=C/C3C1O (stereo not drawn),-5,-29,58*,-16,-35,76*,97*,
COc1ccc(-n2nnnc2C(CCc2ccccc2)N2CCC(n3c(=O)[nH]c4ccccc43)CC2)cc1 (stereo not drawn),-49,-17,99*,72*,94*,75*,88*,
CNC(=O)Oc1ccc(-c2cn3cc(Cl)ccc3n2)cc1,-131,-16,-204,-13,6,3,nt,
O=C1C=CC(=O)C2C1C1(Cl)C(Cl)=C(Cl)C2(Cl)C1(Cl)Cl (stereo not drawn),23,-1,65*,46,57*,54*,31,
CCc1ccc(N2C(=O)NC(=O)C(CCc3ccncc3)(CCc3ccncc3)C2=O)cc1,8,1,9,-4,0,6,nt,
COC(=O)C1=C(c2ccc(OC)c(OC)c2)C[C@@H]2CC[C@H]1N2C(=O)NC1Cc2ccccc2C1,-68,-6,-66,-40,4,-18,nt,
O=C(CCl)NCC1CCCO1 (stereo not drawn),8,1,12,2,7,-5,nt,
C[C@H]1CCCC(=O)CCC/C=C/c2cc(O)cc(O)c2C(=O)O1,21,10,18,15,42,51*,58*,
CCOC(=O)c1cnc(N2CC2)nc1N,-29,7,1,-25,13,-33,nt,
COc1ccc(C(c2nnnn2-c2ccc3c(c2)OCCO3)N2CCC(n3c(=O)[nH]c4ccccc43)CC2)cc1 (stereo not drawn),-20,5,63*,14,46,61*,35,
COc1ccc(CN2C(=O)NC(=O)/C(=C/c3ccc([N+](=O)[O-])s3)C2=O)cc1,8,10,13,21,11,-25,nt,
COc1ccc2c(c1)[nH]c1c(C)nccc12,38*,6,18,50,65*,57*,83*,HIF-2a inh conf=12;HIF-1a counter=86*
CCCCn1nnnc1C(CCc1ccccc1)N1CCC(n2c(=O)[nH]c3ccccc32)CC1 (stereo not drawn),-16,-9,82*,27,31,88*,74*,

# Source: PubChem BioAssay (Sanford-Burnham Center for Chemical Genomics)
